Legend:
Assay in all cases: PBM binding z-score (relative to random genomic background probes); higher = stronger binding; sequences stand for … in GC…GCGATTGACAGCGTAGAATGAAGG
[1] = test system: FXR:RXRa (NR concentration 270 nM, RXRa partner concentration 90 nM)
Procedure, shortened: (§1)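 Probes were double-stranded and carried 34-nt variable regions with direct-repeat seeds, single-nucleotide variants, half-site ablations and random human genomic background sequences, printed on custom Agilent 4×180K protein-binding microarrays. Arrays were incubated 1 h with ligand-free nuclear receptor dimers in PBS pH 7.4, 2% milk, 0.02% Triton X-100, 1 mM DTT, 0.2 mg/mL BSA and 0.4 mg/ml salmon testes DNA. Antibodies against each partner (one per run) detected binding, and scanned fluorescence was regression-normalized. Binding z-scores use the random background probes as reference.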

[2] = test system: LXRa:RXRa (NR concentration 270 nM, RXRa partner concentration 90 nM)
Procedure, shortened: as §1

[3] = test system: LXRa homodimer (NR concentration 270 nM)
Procedure, shortened: as §1

[4] = test system: LXRb:RXRa (NR concentration 270 nM, RXRa partner concentration 90 nM)
Procedure, shortened: as §1

[5] = test system: LXRb homodimer (NR concentration 270 nM)
Procedure, shortened: as §1

[6] = test system: PPARa:RXRa (NR concentration 270 nM, RXRa partner concentration 90 nM)
Procedure, shortened: as §1

[7] = test system: PPARg:RXRa (NR concentration 180 nM, RXRa partner concentration 90 nM)
Procedure, shortened: as §1

[8] = test system: PPARg:RXRa 270nM:90nM, anti-RXR (NR concentration 270 nM, RXRa partner concentration 90 nM)
Procedure, shortened: as §1

[9] = test system: PPARg:RXRa 30nM:10nM, anti-RXR (NR concentration 30 nM, RXRa partner concentration 10 nM)
Procedure, shortened: as §1

[10] = test system: PPARg:RXRa 90nM:30nM, anti-RXR (NR concentration 90 nM, RXRa partner concentration 30 nM)
Procedure, shortened: as §1

Row | Sequence | PBM binding z-score [1] | PBM binding z-score [2] | PBM binding z-score [3] | PBM binding z-score [4] | PBM binding z-score [5] | PBM binding z-score [6] | PBM binding z-score [7] | PBM binding z-score [8] | PBM binding z-score [9] | PBM binding z-score [10]
1 | CCGACTGGGGCAGAAAGGTTACCCTACCATCCGG | 0.191 | 0.465 | -0.126 | 0.448 | -1.02 | 1.5 | 1.17 | 2.33 | 0.336 | 1.78
2 | CGTCCAAGGTCAATGCTACGTCAGTGAAAGCATT | 6.6 | 4.58 | 0.394 | 3.37 | 0.412 | 4.89 | 3.32 | 4.18 | 1.44 | 3.3
3 | CCTAGCAGGCCAATCTGGGTCTCTCAAGGCTTGA | -0.268 | -0.409 | -0.738 | -0.885 | -0.982 | 0.318 | -0.774 | -0.468 | -1.1 | -0.61
4 | ACTATTAGTTGAGACGAGGGCCACCGATAGGTTG | -0.105 | -0.102 | -0.224 | -0.593 | 0.0596 | -0.508 | 0.594 | -0.159 | 0.0911 | -0.12
5 | ATATGTAGGTTATCAGGTCATTCAGTTTGCGCAT | 3.19 | 3.57 | 4.4 | 2.93 | 1.68 | 4.62 | 7.23 | 5.99 | 4.05 | 5.54
6 | CAAACTAGGTCAAGAGGTCAAAGACCGCTTCCCG | 7 | 6.25 | 5.13 | 5.46 | 1.47 | 6.65 | 10.1 | 8.53 | 7.38 | 8.62
7 | TCTGCTATGTCAGTTGGTCAGCTAACGAGCTGCC | -0.167 | -0.237 | -1.15 | -0.392 | -0.0439 | -0.108 | -0.623 | 0.446 | 0.854 | 0.78
8 | GCATATAGGTAATACAAGGCGAAAGTCCGATTGT | 0.229 | 0.00213 | 0.175 | -0.106 | -0.482 | 0.752 | 0.874 | 0.503 | 0.39 | 0.229
9 | CAGCCTAGGTTAGGGCCAGTATAGGAGGAACGTT | -0.436 | -0.473 | -0.564 | -0.633 | -1.42 | -0.175 | 0.211 | -0.361 | -0.521 | -0.278
10 | ACTACAGGGTCATCGTAGGCCAGAGTACGCACAG | 6.89 | 5.5 | 0.216 | 4.08 | 0.987 | 5.89 | 5.88 | 5.25 | 2.32 | 3.77
11 | GCTAGCAGGCCATTTGGGTCACTTAATGACGGGC | 0.0717 | -0.185 | -0.464 | -0.142 | -0.905 | 1.16 | 0.67 | 0.681 | -0.515 | 0.00792
12 | AGAATGAGGTTAAGATCAGGGATACAGAATACAT | 2.25 | 1.75 | 0.0573 | 1.78 | 0.0208 | 3.7 | 2.77 | 2.46 | 0.866 | 1.71
13 | TCTAGTTGGTTAAAGGTCACACACTCGAAATGCG | 5.51 | 5.54 | 4.45 | 5.47 | 2.22 | 6.63 | 9.55 | 8.64 | 8.96 | 9.31
14 | TCTATTAGTTGATTAGAGCAACCGAAACAGCGGA | 0.47 | 0.476 | 0.0625 | 0.326 | 0.361 | 0.484 | -0.0852 | 1.56 | 3.21 | 2.38
15 | GATCGGAGGACAAGGTCAGAGCTTTGTCCGTAGA | 1.55 | 1.42 | -0.502 | 0.993 | -1.3 | 2.42 | 1.07 | 2 | -0.141 | 1.17
16 | AGAATGAGGTTATTAAGATTAGGGAATTGCGGTC | 1.47 | 1.57 | 0.419 | 1.24 | 0.178 | 2.61 | 1.17 | 1.57 | 0.697 | 1.37
17 | TAGCCTAGGTCATTCAGGGGCCGGTATAGAAAGC | 4.65 | 3.59 | 1.03 | 2.73 | 1.63 | 3.57 | 1.87 | 2.46 | 0.494 | 1.41
18 | ATCGAAAGGTCGTGAGGTGGGTATACAGAAAGGC | 5.14 | 4.18 | 0.358 | 3.28 | 0.784 | 4.96 | 3.35 | 3.96 | 1.29 | 2.77
19 | CGAACTAGGACAGAACAGGACAGTGAAGGATGAT | -0.286 | -0.561 | -0.364 | -0.706 | -0.58 | -0.0263 | 1.23 | 0.13 | 0.00825 | 0.0847
20 | CGAACGAGTGCATGAGTTGATAGCAAATGCCGAT | -0.259 | -0.143 | -0.369 | -0.0215 | -0.861 | 0.127 | 0.68 | 0.262 | -0.00177 | -0.142
21 | GTACCAAGGTGAATAGGTCGGTGATGAGTAGGCG | 0.606 | 0.247 | -0.139 | 0.125 | -0.619 | 1.64 | 1.24 | 1.29 | 0.291 | 0.711
22 | GCTGCTAGGTCAACTGATGGTAAGCTAAAGCTCG | 3.67 | 2.53 | -0.233 | 1.66 | -0.0534 | 3.56 | 2.6 | 2.85 | 0.773 | 2.04
23 | GCTGCTAGGTCAGGTTGGCCAGCTAACGGGTACG | 1.01 | 0.472 | -0.875 | 0.118 | -0.715 | 1.32 | 0.322 | 0.756 | -0.322 | 0.219
24 | GATACATGGTCAGCTAGAGGCCAGAGTATGGAAA | -0.242 | -0.822 | -0.541 | -0.77 | -1.11 | -0.488 | 0.533 | -0.14 | -0.161 | -0.183

Source: the supplement of paper PMC6555819
